Test systems include DU-145 prostate; K-562 leukemia; MALME-3M melanoma; MDA-MB-231 breast; RXF 393 renal; SF-268 CNS; SF-295 CNS; SF-539 CNS; UACC-257 melanoma; M14 melanoma; HCT-15 colon; HT29 colon; SNB-75 CNS; SNB-19 CNS; U251 CNS; PC-3 prostate; SK-MEL-5 melanoma; UACC-62 melanoma; LOX IMVI melanoma; SK-MEL-28 melanoma.
Experiment in all cases: NCI-60 one-dose screen, 48 h (100 = growth as untreated, 0 = no growth, -100 = all killed)
What all share (conditions): 10 µM unless noted

The panel holds about 83,000 compounds, 20% with a hit somewhere; the sample as a whole holds those more often.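 How to read the values: 0–100, growth inhibition (40 = 60% inhibited); 0, no net growth; -100 to 0, cell death (-40 = 40% of starting cells died; -100 = all dead).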 Values without a mark were called inactive. Activity calls are given as the source filed them. How the source made its calls: active means growth percent below 10; inactive means the rest.

Take `COC(=O)c1oc2c(C(C)=O)c(OCCCN(C)C)ccc2c1C`: the growth in the assay on DU-145 prostate was 150%; in the assay with K-562 leukemia, 73.3%; in the assay with MALME-3M melanoma, 72.3%; with MDA-MB-231 breast, 95%; in the assay with RXF 393 renal, 96.1%; in the assay on SF-268 CNS it was 207%. Besides, the growth in the assay with SF-295 CNS was 109%; in the assay on SF-539 CNS, 124%; in the assay on UACC-257 melanoma, 106%; in the assay on M14 melanoma, 123%; with HCT-15 colon it was 99.6%; in the assay with HT29 colon, 69.1%. In addition, the growth in the assay on SNB-75 CNS was 91.3%; in the assay on SNB-19 CNS, 103%; in the assay with U251 CNS, 99.5%; in the assay on PC-3 prostate it was 88.9%; in the assay on SK-MEL-5 melanoma, 103%; in the assay on UACC-62 melanoma it was 98.8%. Moreover, the growth in the assay on LOX IMVI melanoma is 95%; in the assay on SK-MEL-28 melanoma it was 110%.

In the case of `COc1ccc(Cl)cc1NC(=O)c1cc2c([nH]1)-c1nc(NC(=O)C(C)(C)C)sc1CC2`, the growth is 59.9% in the assay with DU-145 prostate; 10.6% with K-562 leukemia; 74.1% in the assay with MALME-3M melanoma; 33.1% in the assay with MDA-MB-231 breast; 99% with RXF 393 renal; 45.3% with SF-268 CNS. In addition, the growth with SF-295 CNS was 84.2%; in the assay on SF-539 CNS, -14.6% (active); with UACC-257 melanoma it was 94.4%; with M14 melanoma, 71.7%; in the assay with HCT-15 colon, 49.1%; with HT29 colon it was 59.1%. In addition, the growth in the assay with SNB-75 CNS was 50.5%; with SNB-19 CNS, 44%; in the assay on U251 CNS, 9.52% (active); in the assay with PC-3 prostate, 61.4%; in the assay with SK-MEL-5 melanoma it was 55.5%; in the assay on UACC-62 melanoma, 81.2%. Also, the growth in the assay on LOX IMVI melanoma was 53.4%; in the assay on SK-MEL-28 melanoma, 94.2%.

Take `COC1OCC(OS(=O)(=O)c2ccc(C)cc2)C(OC(=O)c2ccccc2)C1OC(=O)c1ccccc1` (stereo not given): the growth is 66.6% in the assay with DU-145 prostate; 37.8% in the assay on K-562 leukemia; 37.3% in the assay with MALME-3M melanoma; 57.2% in the assay with MDA-MB-231 breast; 49.6% in the assay with RXF 393 renal; 62.4% in the assay on SF-268 CNS. For the same compound, the growth in the assay with SF-295 CNS was 30%; in the assay on SF-539 CNS, 39.2%; in the assay on UACC-257 melanoma it was 71%; in the assay on M14 melanoma, 34.3%; with HCT-15 colon, 38.3%; in the assay on HT29 colon, 7.49% (active). The growth is 32.5% with SNB-75 CNS; 61.2% with SNB-19 CNS; 39.3% in the assay on U251 CNS; 47.8% in the assay with PC-3 prostate; 30.7% in the assay on SK-MEL-5 melanoma; 36.1% in the assay on UACC-62 melanoma. Moreover, the growth with LOX IMVI melanoma was 44.8%; in the assay with SK-MEL-28 melanoma, 57.7%.

Consider `O=C(Nc1cccc(-n2ccc3c(NC(=O)c4ccccc4)nccc32)c1)c1cc(N2CCOCC2)cc(C(F)(F)F)c1`, for which the growth in the assay on DU-145 prostate is -20.2% (active); in the assay with K-562 leukemia, 4.28% (active); in the assay with MALME-3M melanoma, 32%; in the assay on MDA-MB-231 breast it was -16.6% (active); in the assay with RXF 393 renal it was -67.3% (active); with SF-268 CNS, 8.26% (active). Also, the growth in the assay on SF-295 CNS is -24.4% (active); with SF-539 CNS, -23.2% (active); in the assay on UACC-257 melanoma it was 32%; in the assay with M14 melanoma, 9.34% (active); in the assay with HCT-15 colon, 3.17% (active); in the assay with HT29 colon, -22.6% (active). The growth in the assay with SNB-75 CNS is 39.2%; in the assay with SNB-19 CNS, 26.3%; with U251 CNS, 4.89% (active); with PC-3 prostate it was 27.9%; with SK-MEL-5 melanoma, -74.7% (active); in the assay with UACC-62 melanoma, 17.5%. Further, the results for the growth with LOX IMVI melanoma and in the assay with SK-MEL-28 melanoma were 9.47% (active) and 38%, respectively.

Take `Clc1ccc2c(c1)nnn1c3ncccc3c(Br)c21`: the growth in the assay with DU-145 prostate is 90.9%; with K-562 leukemia, 81.8%; in the assay with MALME-3M melanoma, 81.8%; with MDA-MB-231 breast, 63.9%; in the assay on RXF 393 renal it was 41.5%; with SF-268 CNS it was 60.9%. The growth with SF-295 CNS is 61.9%; in the assay on SF-539 CNS it was 61.9%; with UACC-257 melanoma, 101%; in the assay with M14 melanoma, 97.7%; in the assay on HCT-15 colon it was 101%; in the assay with HT29 colon, 93.8%. In addition, the growth is -3.76% (active) in the assay on SNB-75 CNS; 89% in the assay with SNB-19 CNS; 59.4% in the assay on U251 CNS; 78.6% in the assay with PC-3 prostate; 77.3% in the assay with SK-MEL-5 melanoma; 58.3% in the assay with UACC-62 melanoma. Moreover, the growth in the assay with LOX IMVI melanoma is 77.5%; with SK-MEL-28 melanoma, 109%.

As for `Cc1cc(-c2ccccc2)nc2ccccc12`, the growth is 112% with DU-145 prostate; 91.8% with K-562 leukemia; 99.4% in the assay on MALME-3M melanoma; 94.3% in the assay on MDA-MB-231 breast; 94.6% in the assay with RXF 393 renal; 94.7% in the assay with SF-268 CNS. The growth in the assay with SF-295 CNS was 97.6%; in the assay with SF-539 CNS, 98.2%; with UACC-257 melanoma it was 99.9%; in the assay with M14 melanoma it was 96.6%; with HCT-15 colon it was 97.5%; with HT29 colon, 113%. Moreover, the growth in the assay on SNB-75 CNS is 86.9%; in the assay with SNB-19 CNS, 101%; in the assay with U251 CNS, 97.4%; in the assay on PC-3 prostate, 99.8%; in the assay with SK-MEL-5 melanoma, 95%; in the assay on UACC-62 melanoma, 95.7%. The growth with LOX IMVI melanoma is 98.5%; in the assay on SK-MEL-28 melanoma, 114%.

As for `O=S(=O)(Nc1cccc2cc(OS(=O)(=O)c3ccccc3)ccc12)c1ccccc1`, the growth in the assay with DU-145 prostate was 92%; with K-562 leukemia, 25.2%; in the assay on MALME-3M melanoma it was 56.2%; with MDA-MB-231 breast, 76.4%; in the assay on RXF 393 renal, 86.5%; in the assay on SF-268 CNS, 74.2%. Moreover, the growth in the assay with SF-295 CNS is 59.3%; in the assay with SF-539 CNS, 63.4%; with UACC-257 melanoma, 75.6%; in the assay with M14 melanoma, 40.3%; in the assay on HCT-15 colon it was 34.4%; in the assay with HT29 colon, 19.2%. The growth in the assay on SNB-75 CNS is 49.6%; in the assay on SNB-19 CNS, 78.2%; in the assay with U251 CNS, 48.5%; in the assay on PC-3 prostate, 59%; with SK-MEL-5 melanoma, 53.4%; with UACC-62 melanoma it was 61%. The results for the growth with LOX IMVI melanoma and in the assay with SK-MEL-28 melanoma were 55.4% and 66.4%, respectively.

As to `CCCCN(CCCC)c1ccc(C(=N)c2ccc(N(C)C)cc2)cc1`, the growth in the assay on DU-145 prostate was -21% (active); in the assay with K-562 leukemia, -30.9% (active); with MALME-3M melanoma it was -81.6% (active); in the assay with MDA-MB-231 breast, -76.7% (active); in the assay on RXF 393 renal, -75% (active); with SF-268 CNS it was -21.8% (active). In addition, the growth in the assay on SF-295 CNS was -72.1% (active); in the assay on SF-539 CNS, -89.1% (active); in the assay on UACC-257 melanoma, -62.8% (active); in the assay on M14 melanoma it was -93.3% (active); in the assay with HCT-15 colon, -58.7% (active); in the assay on HT29 colon, -50.8% (active). The growth in the assay on SNB-75 CNS was -46.6% (active); in the assay on SNB-19 CNS it was 6.19% (active); with U251 CNS, -17% (active); with PC-3 prostate, -14.7% (active); in the assay on SK-MEL-5 melanoma it was -99.8% (active); with UACC-62 melanoma, -71.9% (active). Moreover, the growth with LOX IMVI melanoma was -95.9% (active); with SK-MEL-28 melanoma, -70.1% (active).

For the origin of these results see PubChem BioAssay (NCI).
